Data on four molecules can be found in PubChem BioAssay (EPA / NIEHS).

Read-out in experiment [1]: TIMP metallopeptidase inhibitor 1 (TIMP1), TIMP1 (gene 7076)
As to the kind of experiment: BSK_hDFCGF_TIMP1: BioMAP Diversity Plus: hDFCGF Assay for TIMP metallopeptidase inhibitor 1 (TIMP1) Biomarker Activity (AID 2283062). The following applies: primary human foreskin fibroblasts; actives raise or lower the signal. An outline of the steps: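 Primary human foreskin fibroblasts in the hDFCGF system were dosed with compound for 24 h, then TIMP-1 was measured by ELISA. Activity was fitted bidirectionally relative to DMSO control; parallel SRB staining assessed cytotoxicity.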

Read-out in experiment [2]: Monokine induced gamma interferon (MIG), CXCL9 (gene 4283)
As to the kind of experiment: BSK_hDFCGF_MIG: BioMAP Diversity Plus: hDFCGF Assay for Monokine induced gamma interferon (MIG) Biomarker Activity (AID 2283063). The conditions noted are these: primary human foreskin fibroblasts; actives raise or lower the signal. Put shortly:
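ELISA read-out of MIG from primary human dermal fibroblasts 24 h post-dosing. Gain or loss of signal fitted bidirectionally, DMSO as baseline.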

Read-out in experiment [3]: Matrix Metallopeptidase 1 (MMP1), MMP1 (gene 4312)
As to the kind of experiment: BSK_hDFCGF_MMP1: BioMAP Diversity Plus: hDFCGF Assay for Matrix Metallopeptidase 1 (MMP1) Biomarker Activity (AID 2283064). The following applies: primary human foreskin fibroblasts; actives raise or lower the signal. An outline of the steps: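 hDFCGF primary fibroblasts (human foreskin); chemical added; 24 h; MMP1 by ELISA; bidirectional fit vs DMSO.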

Read-out in experiment [4]: Vascular cell adhesion molecule 1 (VCAM1), VCAM1 (gene 7412)
As to the kind of experiment: BSK_hDFCGF_VCAM1: BioMAP Diversity Plus: hDFCGF Assay for Vascular cell adhesion molecule 1 (VCAM1) Biomarker Activity (AID 2283065).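 For AC50: VCAM-1 protein level quantified by ELISA after 24 h chemical exposure.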 The conditions noted are these: primary human foreskin fibroblasts; actives raise or lower the signal. Put shortly: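 Primary human foreskin fibroblasts (hDFCGF system) were dosed with chemical and VCAM-1 was measured by ELISA 24 h later. Bidirectional curve fitting used DMSO as negative control and activity baseline.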

Read-out in experiment [5]: Plasminogen activator inhibitor-1 (PAI1), SERPINE1 (gene 5054)
Briefly: BSK_hDFCGF_PAI1: BioMAP Diversity Plus: hDFCGF Assay for Plasminogen activator inhibitor-1 (PAI1) Biomarker Activity (AID 2283066). The following applies: primary human foreskin fibroblasts; actives raise or lower the signal. Put shortly:
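Primary dermal fibroblasts (human foreskin), hDFCGF system; compound 24 h; PAI-1 by ELISA; bidirectional fit vs DMSO control.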

Read-out in experiment [6]: Intercellular Adhesion Molecule 1 (ICAM1), ICAM1 (gene 3383)
Briefly: BSK_KF3CT_ICAM1: BioMAP Diversity Plus: KF3CT Assay for Intercellular Adhesion Molecule 1 (ICAM1) Biomarker Activity (AID 2283067). The following applies: primary human keratinocytes with fibroblasts; actives raise or lower the signal. Put shortly: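 Human keratinocyte plus foreskin fibroblast primary co-culture was exposed to chemical for 24 h. ICAM-1 was then quantified by ELISA, and the data were fit bidirectionally against DMSO as the negative control and baseline.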

Read-out in experiment [7]: Interferon-gamma inducible Protein 10 (IP10), CXCL10 (gene 3627)
Briefly: BSK_KF3CT_IP10: BioMAP Diversity Plus: KF3CT Assay for Interferon-gamma inducible Protein 10 (IP10) Biomarker Activity (AID 2283068). The conditions noted are these: primary human keratinocytes with fibroblasts; actives raise or lower the signal. An outline of the steps: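 Human keratinocyte plus foreskin fibroblast primary co-culture exposed to test chemical for 24 h; IP-10 measured by ELISA. Concentration-response fitted bidirectionally against DMSO control as baseline.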

A short description of experiment [8]: BSK_KF3CT_SRB: Viability Assessment in the BioMAP Diversity Plus: KF3CT Assay (AID 2283069).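 Note: total protein by sulforhodamine B staining as a cytotoxicity measure; read 24 h after compound addition; fitted for both signal gain and loss against DMSO baseline.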 The following applies: primary human keratinocytes with fibroblasts. Put shortly:
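Keratinocytes co-cultured with foreskin fibroblasts (human primary); chemical added, 24 h; fix 10% TCA, stain 0.1% SRB, A560. Bidirectional fit vs DMSO.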

Read-out in experiment [9]: Interleukin-1 alpha (IL1a), IL1A (gene 3552)
As to the kind of experiment: BSK_KF3CT_IL1a: BioMAP Diversity Plus: KF3CT Assay for Interleukin-1 alpha (IL1a) Biomarker Activity (AID 2283070). The following applies: primary human keratinocytes with fibroblasts; actives raise or lower the signal. Put shortly:
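Chemicals were dosed onto co-cultured human keratinocytes and foreskin fibroblasts, IL-1a was quantified by ELISA at 24 h, and activity was fitted in both directions relative to DMSO controls.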

Read-out in experiment [10]: TIMP metallopeptidase inhibitor 2 (TIMP2), TIMP2 (gene 7077)
Briefly: BSK_KF3CT_TIMP2: BioMAP Diversity Plus: KF3CT Assay for TIMP metallopeptidase inhibitor 2 (TIMP2) Biomarker Activity (AID 2283071). The following applies: primary human keratinocytes with fibroblasts; actives raise or lower the signal. Put shortly:
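Cells: human keratinocytes co-cultured with foreskin fibroblasts. Treat with chemical, 24 h. Measure TIMP-2 by ELISA; fit curves bidirectionally vs DMSO baseline.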

Read-out in experiment [11]: Transforming growth factor beta 1 (TGFb1), TGFB1 (gene 7040)
Briefly: BSK_KF3CT_TGFb1: BioMAP Diversity Plus: KF3CT Assay for Transforming growth factor beta 1 (TGFb1) Biomarker Activity (AID 2283072). The following applies: primary human keratinocytes with fibroblasts; actives raise or lower the signal. An outline of the steps: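 Primary human skin cells (keratinocytes, foreskin fibroblasts) were co-cultured, exposed to test chemical and sampled at 24 h. TGF-b1 levels were measured by ELISA and fitted bidirectionally relative to DMSO.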

Read-out in experiment [12]: C-C motif chemokine 2 (Homo sapiens) (UniProt P13500)
As to the kind of experiment: BSK_KF3CT_MCP1: BioMAP Diversity Plus: KF3CT Assay for Monocyte Chemoattractant Protein 1 (MCP1/CCL2) Biomarker Activity (AID 2283073). The conditions noted are these: primary human keratinocytes with fibroblasts; actives raise or lower the signal. An outline of the steps:
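Human keratinocyte plus foreskin fibroblast primary co-culture exposed to chemical for 24 h. MCP-1 levels measured by ELISA. Bidirectional curve fitting relative to DMSO negative control as baseline.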

Read-out in experiment [13]: Matrix Metallopeptidase 9 (MMP9), MMP9 (gene 4318)
As to the kind of experiment: BSK_KF3CT_MMP9: BioMAP Diversity Plus: KF3CT Assay for Matrix Metallopeptidase 9 (MMP9) Biomarker Activity (AID 2283074). The conditions noted are these: primary human keratinocytes with fibroblasts; actives raise or lower the signal. An outline of the steps: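 Human keratinocyte/foreskin fibroblast co-culture; compound added; 24 h; MMP-9 by ELISA; bidirectional fit vs DMSO baseline.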

Read-out in the next experiment: CD40, CD40 (gene 958)
As to the kind of experiment: BSK_LPS_CD40: BioMAP Diversity Plus: LPS Assay for CD40 Biomarker Activity (AID 2283076). The conditions noted are these: primary human HUVEC with PBMC; actives raise or lower the signal. Put shortly:
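Primary human umbilical vein endothelial cells co-cultured with peripheral blood mononuclear cells, LPS-stimulated, were dosed with chemical and read 24 h later. CD40 levels were measured by ELISA and fitted bidirectionally against DMSO as negative control and baseline.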

Read-out in experiment [14]: E-selectin (Homo sapiens) (UniProt P16581)
As to the kind of experiment: BSK_LPS_Eselectin: BioMAP Diversity Plus: LPS Assay for Eselectin Biomarker Activity (AID 2283077). The following applies: primary human HUVEC with PBMC; actives raise or lower the signal. An outline of the steps:
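Human umbilical vein endothelial cells co-cultured with peripheral blood mononuclear cells under LPS stimulation; E-selectin measured by ELISA 24 h after chemical dosing. Activity fitted bidirectionally against DMSO as negative control and baseline.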

Read-out in experiment [15]: Interleukin-8 (IL8), CXCL8 (gene 3576)
As to the kind of experiment: BSK_LPS_IL8: BioMAP Diversity Plus: LPS Assay for Interleukin-8 (IL8) Biomarker Activity (AID 2283078). The following applies: primary human HUVEC with PBMC; actives raise or lower the signal. An outline of the steps: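 Human umbilical vein endothelial cells co-cultured with PBMC were stimulated with LPS; IL-8 levels were measured by ELISA 24 h after chemical dosing. Activity was fitted bidirectionally against DMSO as negative control and baseline.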

The nature of experiment [16]: BSK_LPS_SRB: Viability Assessment in the BioMAP Diversity Plus: LPS Assay (AID 2283079).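 Note: total protein by sulforhodamine B absorbance as a cytotoxicity measure; measured one day after compound addition; fitted in both directions against DMSO so loss or gain of signal counts.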 The conditions noted are these: primary human HUVEC with PBMC. Put shortly: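 Human umbilical vein endothelial cells co-cultured with PBMC (LPS system) were dosed for 24 h. Total protein was stained with 0.1% sulforhodamine B after 10% TCA fixation, read at 560 nm, and fitted bidirectionally against DMSO baseline.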

Read-out in experiment [17]: Interleukin-1 alpha (IL1a), IL1A (gene 3552)
As to the kind of experiment: BSK_LPS_IL1a: BioMAP Diversity Plus: LPS Assay for Interleukin-1 alpha (IL1a) Biomarker Activity (AID 2283080). The following applies: primary human HUVEC with PBMC; actives raise or lower the signal. Put shortly: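 Human umbilical vein endothelial cells co-cultured with peripheral blood mononuclear cells were LPS-stimulated and exposed to test chemicals for 24 h. IL-1 alpha was quantified by ELISA, with bidirectional curve fitting against DMSO as the negative control and baseline.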

Read-out in experiment [18]: Monocyte Chemoattractant Protein-1 (MCP1), CCL2 (gene 6347)
Briefly: BSK_LPS_MCP1: BioMAP Diversity Plus: LPS Assay for Monocyte Chemoattractant Protein-1 (MCP1) Biomarker Activity (AID 2283081).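 For AC50: co-culture stimulated with LPS; secreted MCP-1 protein quantified by ELISA in culture supernatant.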 The conditions noted are these: primary human HUVEC with PBMC; actives raise or lower the signal. An outline of the steps: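 HUVEC plus PBMC co-culture (human primary cells, LPS system) exposed to test chemical for 24 h; MCP-1 measured by ELISA. Bidirectional curve fitting against DMSO baseline; parallel SRB total-protein staining flags overt cytotoxicity.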

Read-out in experiment [19]: urokinase plasminogen activator (uPA), PLAU (gene 5328)
Briefly: BSK_KF3CT_uPA: BioMAP Diversity Plus: KF3CT Assay for urokinase plasminogen activator (uPA) Biomarker Activity (AID 2283075). The following applies: primary human keratinocytes with fibroblasts; actives raise or lower the signal. Put shortly:
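ELISA readout of uPA, analyzed for signal gain or loss relative to DMSO, from a human primary keratinocyte–foreskin fibroblast co-culture measured 24 h after chemical treatment.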

The structures appear in SMILES notation. Active and inactive are the calls of the source. Rule for the calls: active = hit-call score of the fitted dose curve at least 0.9, where 1 is the maximum; inactive = score below 0.9.

Sequence of E-selectin (Homo sapiens) (P16581 whole entry, looked up): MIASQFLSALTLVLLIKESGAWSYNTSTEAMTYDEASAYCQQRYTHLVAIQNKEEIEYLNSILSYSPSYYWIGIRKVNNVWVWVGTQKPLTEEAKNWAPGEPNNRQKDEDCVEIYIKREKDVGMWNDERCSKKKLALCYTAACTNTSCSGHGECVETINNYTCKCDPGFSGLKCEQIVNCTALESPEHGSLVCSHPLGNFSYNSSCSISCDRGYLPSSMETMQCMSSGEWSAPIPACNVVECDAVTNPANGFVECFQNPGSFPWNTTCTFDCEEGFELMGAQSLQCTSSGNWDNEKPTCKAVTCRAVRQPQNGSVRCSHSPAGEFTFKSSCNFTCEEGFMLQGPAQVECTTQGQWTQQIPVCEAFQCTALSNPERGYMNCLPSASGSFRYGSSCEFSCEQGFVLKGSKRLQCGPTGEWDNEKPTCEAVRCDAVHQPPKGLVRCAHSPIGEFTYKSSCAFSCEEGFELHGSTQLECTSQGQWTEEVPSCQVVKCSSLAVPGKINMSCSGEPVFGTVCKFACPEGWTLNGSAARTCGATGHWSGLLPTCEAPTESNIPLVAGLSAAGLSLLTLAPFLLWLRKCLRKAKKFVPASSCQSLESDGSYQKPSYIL

For the molecule `O=C(O)c1cc(N=Nc2ccc(S(=O)(=O)Nc3ccccn3)cc2)ccc1O`, the outcome in [1], in experiment [2], in [3], in experiment [4], in experiment [5] and in [6] was inactive. The outcome in experiment [7], in [8], in [9], in experiment [10], in experiment [11] and in [12] was inactive. The outcome in experiment [13] is “inactive”; in the experiment with CD40, CD40 (gene 958), “inactive”; in experiment [14], “inactive”; in experiment [15], “inactive”; in [16] it was “inactive”; in experiment [17] it was “inactive”. The outcome in [18] was inactive.

As to `CC1(C)C(=O)N(Br)C(=O)N1Br`, the result in experiment [1], in experiment [2], in experiment [3], in [4], in [5] and in experiment [6] was inactive. Also, the result in experiment [7], in [8], in experiment [9], in experiment [10], in experiment [11] and in experiment [12] was inactive. The outcome is “inactive” in experiment [13]; “inactive” in [19]; “inactive” in the experiment with CD40, CD40 (gene 958); “inactive” in [14]; “inactive” in experiment [15]; “inactive” in [16]. Further, the outcome in [17] and in [18] was inactive.

`O=c1[nH]c2ccc(S(=O)CCN3CCC(Cc4ccc(F)cc4)CC3)cc2o1` (configuration not stated): the result in experiment [1], in experiment [2], in experiment [3], in experiment [4], in [5] and in experiment [6] was inactive. The result in [7], in experiment [8], in experiment [9], in experiment [10], in experiment [11] and in [12] was inactive. In addition, the outcome in experiment [13] is “inactive”; with CD40, CD40 (gene 958) it was “inactive”; in [14] it was “inactive”; in experiment [15], “inactive”; in experiment [16], “inactive”; in experiment [17] it was “inactive”. Also, the outcome in experiment [18] was inactive.

For the molecule `Cn1c(=O)cc(Oc2ccc(F)cc2F)c2cnc(NCC(C)(C)O)nc21`, the result in experiment [1], in [2], in [5], in [6], in [7] and in [8] was inactive. The outcome in [9] was “inactive”; in experiment [10] it was “inactive”; in [11], “inactive”; in experiment [12] it was “inactive”; in [13], “inactive”; in the experiment with CD40, CD40 (gene 958) it was “inactive”. Further, in experiment [16], the result was inactive. Further, the AC50 (in general, the concentration at which the activity in the assay is half-maximal) is 1.12 µM (active) in [3]; 0.92 µM (active) in [4]; 3.35 µM (active) in [14]; 2.9 µM (active) in experiment [15]; 3.97 µM (active) in experiment [17]; 3.88 µM (active) in experiment [18].
